Reference: PubChem BioAssay AID1745850 (National Center for Advancing Translational Sciences (NCATS), 2022)
Hit rate of the full screen: of about 2,100 compounds, about 260 (12%) were called active. Inconclusive results (about 58%) are left out. Calls follow the shape of the dose curve; as a rule, active = well fitted cell-killing curve with a large enough effect; inconclusive = small, poorly fitted or top-dose-only effect, or effect the other way; inactive = flat fitted curve, though single readings scatter. The list shows a part of the results.

experiment: Viability Counterscreen for Confirmatory qHTS for Inhibitors of ATXN expression; conditions: HEK-293 ATXN2-luc cells viability, CellTiter-Fluor, 24 h; activity change, negative = cytotoxicity: at the top concentration; also: nearly all actives have a fitted effect of over 50% in size
Description: PI: Daniel Scoles Ph.D. University of Utah School of Medicine, Salt Lake City, Utah MLPCN Grant: NS073009 Spinocerebellar ataxia type 2 (SCA2) is a multisystem neurodegenerative disease caused by a dominantly acting mutation leading to expansion of a polyQ domain in the ataxin-2 protein (ATXN2). SCA2 patients develop progressive ataxia and later lose function in other neuronal systems. Prominent parkinsonian signs develop in some patients. Like many neurodegenerative disorders, no symptomatic or disease-modifying treatments are known. The primary objective of the proposed research is to identify compounds inhibiting ATXN2 expression and to test them for efficacy in SCA2 mouse models. We have developed a cell-based assay paired with an in vivo mouse model using identical luciferase expression constructs. This approach takes advantage of an ATXN2-luciferase transgene, with the luciferase gene flanked by the upstream and downstream portions of the ATXN2 gene. Here we describe a 5-7 dose quantitative high thoroughput screen (qHTS) for compounds lowering ATXN2 expression. We screened the NIH Molecular Libraries Small Molecule Repository (MLSMR) and NCGC's mechanistically annotated (MIPE) and drug repurposing (NPC) collections of compounds for lowering expression of an ATXN2-luciferase reporter in HEK-293 cells. The assay is a multiplexed cell viability assay to ensure target reduction in the absence of cytotoxicity. Secondary qHTS assays included a CMV-luciferase reporter expressed in HEK-293 cells as well as a biochemical assay using recombinant luciferase to detect inhibitors of the reporter enzyme. Compounds that inhibit ATXN2 expression but is not cytotoxic were selected for confirmatory and secondary screens.
PROTOCOL TABLE (as described by Inglese J, Shamu CE and Guy RK. 2007) SEQUENCE No. (e.g., 1, 2, 3, etc.); […] (e.g., Cells, Incubation, Reagent, etc.); VALUE; DESCRIPTION. 1; Cells; 4 uL; white, solid bottom, 1536-well Greiner assay plate. 2; Incubation; 2 hr; 37 degree C in 5% humidified CO2. 3; Compounds; 23 nL; Kalypsis pintool (Wako USA) equipped with a 1536-well pin head. 4; Incubation; 24 hr; 37 degree C in 5% humidified CO2. 5; Reagent; 1 uL; Gly-Phe-7-Amino-4-trifluoromethylcoumarin. 6; Incubation; 30 min; 37 degree C in 5% humidified CO2. 7; Detection; Fluorescence; ViewLux plate reader (PerkinElmer). 8; Reagent; 3 uL; SteadyGlo luciferase solution (Promega). 9; Incubation; 5 min; room temperature. 10; Detection; Luminescence; ViewLux plate reader (PerkinElmer). NOTES (numbers refer to Sequence numbers above) 1. S2 cells expressing ATXN2-luciferase reporter were suspended in phenol-red free DMEM and dispensed in assay plates using a Multidrop Combi dispenser (Thermo Fisher Scientific). Wells containing medium only were plated on each plate, and values were used to normalize (100% inhibition) in the luciferase and CellTiter-Fluor assays. 2. Assay plates were incubated. Evaporation was prevented by covering assay plates with metal lids containing holes to allow gas diffusion. 3. Compounds were added in a dose response manner with the final concentrations of 57, 11.4, 2.28, 0.46, 0.091, 0.018, 0.0037 uM. Vehicle-only plates, with DMSO being pin-transferred to columns 5-48, were inserted uniformly at the beginning and the end of each library to monitor and record any shifts in assay performance. 5. 125 uM Gly-Phe-7-Amino-4-trifluoromethylcoumarin (MP Biomedicals) working concentration was used at a final concentration of 25 uM. 7. To assess cell viability; the assay plates were read using the ViewLux high-throughput CCD imager (PerkinElmer), wherein single end-point fluorescence measurement was acquired (excitation 405/10; emission 540/25 nm). 8. Detection reagent SteadyGlo Luciferase (Promega) was added to the assay plate. 10. Luminescence is then measured on the ViewLux imager equipped with a clear emission filter using a 2 sec exposure. […]
Potency is read from the fitted curve at half-maximal effect.

Compound	activity change, negative = cytotoxicity	Potency
COc1cc(C#Cc2c(-c3cncn3C)n(C)c3ccc(-c4cnc(OC)nc4)cc23)cc(OC)c1	-4.58% (inactive)	–
COC(=O)c1ccc(N2CCOCC2)c(NC(=O)Nc2cccc(OC)c2)c1	-8.48% (inactive)	–
C=CCNc1oc(-c2ccc(Cl)cc2)nc1C#N	-6.31% [at 57.5 µM] (inactive)	–
COc1cccc(C2CC(c3c(-c4ccccc4)c4cc(Cl)ccc4[nH]c3=O)=NN2S(C)(=O)=O)c1OC (stereo not drawn)	-18.9% (inactive)	–
Cn1c(SCC(=O)N/N=C/c2ccc([N+](=O)[O-])s2)nnc1-c1ccccc1	–	22.4 µM (active)
C[C@@H]1ON(C)[C@H]2C[C@H]3c4[nH]c5ccc(-c6ccc7c(c6)OCO7)cc5c4CCN3C(=O)[C@@H]12	-27.8% [at 57.5 µM] (inactive)	–
COc1cc(C(=O)N/N=C(\c2ccccc2)c2ccccn2)cc(OC)c1OC	–	2.24 µM (active)
CCn1c2ccccc2c2cc(NC(=O)COC(=O)c3cccc(S(=O)(=O)NC)c3)ccc21	-19.4% [at 57.5 µM] (inactive)	–
CCOC(=O)C(C(C)=O)c1c(Br)c(O)c(O)c2c(C(=O)c3ccc(C)cc3)coc12 (stereo not drawn)	–	15.8 µM (active)
CCc1nc2ccccc2c(C(=O)OCC(=O)Nc2cccc(S(=O)(=O)NC3=NCCCCC3)c2)c1C	–	25.1 µM (active)
CCc1ccc(-c2nc(CS(=O)CC(=O)NCc3ccco3)c(C)o2)cc1 (stereo not drawn)	-6.43% (inactive)	–
Cc1ccc(C(=O)N2CCN(c3ccc(NC(=S)NC(=O)c4cccs4)cc3)CC2)cc1	-13.9% (inactive)	–
Oc1ccc(C2CNCc3sccc32)cc1O (stereo not drawn)	-19.8% [at 57.5 µM] (inactive)	–
CC1CCN(Cc2c(C(=O)N/N=C/c3cc(Cl)ccc3O)nnn2-c2nonc2N)CC1	-9.41% (inactive)	–
CCN(CC)CCNc1ccc(CO)c2sc3ccccc3c(=O)c12	–	20 µM (active)
COc1cccc(OC)c1C(=O)OCC(=O)NC(=O)NCc1ccccc1	-8.35% (inactive)	–
Cc1c(N=C2N=C(NC(=O)c3ccc(F)cc3)c3ccccc32)c(=O)n(-c2ccccc2)n1C	-23.7% (inactive)	–
O=C(C1CCC(CNS(=O)(=O)c2cccs2)CC1)N1CCN(c2ccc(F)cc2)CC1 (stereo not drawn)	-23% (inactive)	–
COC(=O)c1c(NC(=O)c2ccc([N+](=O)[O-])o2)sc2c1CCN(C(C)C)C2	–	28.2 µM (active)
C=CCc1ccccc1OCC(O)CN1CCN(CCN2C(=O)c3cccc4cccc(c34)C2=O)CC1 (stereo not drawn)	–	31.6 µM (active)
COc1ccccc1CNc1nc(NC(C)C)nc2cc(-c3ccccc3)sc12	–	28.2 µM (active)
C=CCN1C=CC(=O)[C@@H](OC(=O)Nc2ccc(Br)cc2)[C@H]1c1ccccc1Br	-15.2% (inactive)	–
C=CCN(C(=O)CSc1nc2c(sc3ccccc32)c(=O)n1CCN(CC)CC)c1ccccc1	–	25.1 µM (active)
COc1cc2c(C(=O)N3CCOCC3)c(CSc3ccccc3)n(C)c2cc1Br	-20.7% [at 57.5 µM] (inactive)	–

Compound	activity change, negative = cytotoxicity	Potency
CN(Cc1cnc2nc(N)nc(N)c2n1)c1ccc(C(=O)NC(CCC(=O)O)C(=O)O)c2ccccc12 (stereo not drawn)	-30.4% [at 57.5 µM] (inactive)	–
COc1cc(/C=C2\SC(=O)N(CC(=O)Nc3ccccc3F)C2=O)cc(Cl)c1O	6.65% (inactive)	–
CCOC(=O)Oc1c(OC)cc(C(=O)O[C@@H]2C[C@@H]3CN4CCc5c([nH]c6cc(OC)ccc56)[C@H]4C[C@@H]3[C@H](C(=O)OC)[C@H]2OC)cc1OC	-26.2% [at 57.5 µM] (inactive)	–
O=C(NC(Nc1ncc(S(=O)(=O)c2ccc([N+](=O)[O-])cc2)s1)(C(F)(F)F)C(F)(F)F)c1ccc(Cl)cc1	–	10 µM (active)
CCOC(=O)c1c(NC(=O)COC(=O)Cn2cnc3ccccc32)sc(C)c1C	-16.8% [at 57.5 µM] (inactive)	–
CCCC1CCC(c2ccc(C(=O)NN)cc2)CC1 (stereo not drawn)	-2.67% (inactive)	–
O=C1/C(=C/c2ccncc2)CCC/C1=C\c1ccncc1	–	10 µM (active)
Cc1ccc2nc(SCc3ccc([N+](=O)[O-])cc3)[nH]c2c1	-12.6% (inactive)	–
COc1ccc(-c2nnc(NC(=O)c3ccc(S(=O)(=O)N4COCC4(C)C)cc3)o2)cc1	-23.2% (inactive)	–
OC(CNCCc1ccccc1)COc1ccc(OCC(O)CNCCc2ccccc2)cc1 (stereo not drawn)	–	22.4 µM (active)
COc1cc(NC(=O)c2cccc3c(-c4cnn(C)c4)coc23)cc(OC)c1OC	–	31.6 µM (active)
CCn1c2ccccc2c2cc(NC(=O)COC(=O)c3ccccc3F)ccc21	2.58% (inactive)	–
O=C(NC(c1ccccc1)c1ccc2ccccc2n1)C1CCN(CCOc2ccc(Cl)cc2Cl)CC1 (stereo not drawn)	–	25.1 µM (active)
COc1ccc(CN2CCCN(S(=O)(=O)c3ccc(Br)cc3)CC2)cc1	-10.5% [at 57.5 µM] (inactive)	–
O=C(CNC(=O)c1ccccc1O)N/N=C/c1cc(Br)ccc1OC(=O)/C=C/c1ccco1	-4.41% (inactive)	–
Cn1cc(/C=C/c2cc[n+](C)cc2)c2cc(F)ccc21	-9.68% [at 57.5 µM] (inactive)	–
COc1ccc(Br)cc1C(=O)Nc1ccccc1N1CCN(C(=O)c2ccccc2)CC1	-13.6% (inactive)	–
CCN(CC)c1ccc(/C=N/NC(=O)CNC(=O)C2COc3ccccc3O2)c(O)c1 (stereo not drawn)	-22.3% (inactive)	–
CC(=O)c1cccc(NC(=O)c2cccc3c(-c4cccc(C(N)=O)c4)coc23)c1	–	20 µM (active)
Cc1ccc(C(=O)NC(C)CCc2ccccc2)cc1S(=O)(=O)N1CCOCC1 (stereo not drawn)	-26% [at 57.5 µM] (inactive)	–
COc1cccc(OCC(=O)Nc2cc(Cl)ccc2Oc2ccccc2)c1	6.08% (inactive)	–
Cn1c(SCc2ccc(C(C)(C)C)cc2)nnc1C1COc2ccccc2O1 (stereo not drawn)	-21.7% (inactive)	–
Cc1c(C(=O)N/N=C/c2c(O)ccc3ccccc23)nnn1-c1nonc1N	-20.6% (inactive)	–
COc1ccc(CC(N)c2csc(NC(=O)c3ccccc3OC)n2)cc1 (stereo not drawn)	-15.7% [at 57.5 µM] (inactive)	–
